From PMC5700166

Legend:
Test in all cases: protein-binding microarray (PBM); PBM: ~300 nM protein, 6 mM HEPES pH 7.8, 80 mM KCl, 0.5 mM EDTA, 0.5 mM EGTA, 6% glycerol, 35 ng/ul poly-dIdC, 1% milk, 1 h, room temperature; Ap Aiptasia and Nv Nematostella (sea anemones) / Co Capsaspora / Aq Amphimedon (sponge) / Dm Drosophila / Hu human; RHD is the Rel homology domain; high values mean tight binding
Conditions in all cases: dsDNA, one strand shown
GST-Ap-NF-kB RHD = target: T1, GST-Ap-NF-kB RHD (Exaiptasia pallida (Aiptasia), UniProt A0A913YAJ5 2-422)
T1 sequence: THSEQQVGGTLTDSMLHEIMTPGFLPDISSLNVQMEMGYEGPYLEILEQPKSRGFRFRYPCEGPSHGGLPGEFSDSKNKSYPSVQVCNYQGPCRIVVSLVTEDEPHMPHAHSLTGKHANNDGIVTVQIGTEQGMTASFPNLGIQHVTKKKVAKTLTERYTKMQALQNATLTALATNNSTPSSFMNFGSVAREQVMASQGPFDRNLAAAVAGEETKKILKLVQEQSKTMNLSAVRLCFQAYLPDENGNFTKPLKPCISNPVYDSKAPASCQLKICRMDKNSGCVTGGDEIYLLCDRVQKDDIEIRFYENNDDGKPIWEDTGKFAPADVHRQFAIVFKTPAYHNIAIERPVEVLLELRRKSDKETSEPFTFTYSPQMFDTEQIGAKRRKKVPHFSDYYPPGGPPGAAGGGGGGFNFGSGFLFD

[1] = target: T2, GST-Nv-NF-kB (Cys allele) (Nematostella vectensis, UniProt E5G601 2-411)
T2 sequence: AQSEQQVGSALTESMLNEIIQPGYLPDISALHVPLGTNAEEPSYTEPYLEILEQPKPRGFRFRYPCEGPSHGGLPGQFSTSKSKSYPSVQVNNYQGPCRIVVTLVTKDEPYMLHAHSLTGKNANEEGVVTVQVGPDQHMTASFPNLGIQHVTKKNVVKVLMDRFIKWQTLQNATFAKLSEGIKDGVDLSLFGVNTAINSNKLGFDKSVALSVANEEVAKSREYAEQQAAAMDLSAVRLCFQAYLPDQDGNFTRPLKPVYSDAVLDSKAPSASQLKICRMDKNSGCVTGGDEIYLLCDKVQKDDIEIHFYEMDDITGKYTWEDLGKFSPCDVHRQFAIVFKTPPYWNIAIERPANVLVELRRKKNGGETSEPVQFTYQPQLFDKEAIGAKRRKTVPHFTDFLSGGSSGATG

GST-Co-NF-kB = target: T3, GST-Co-NF-kB (Capsaspora owczarzaki, UniProt F1ARL5 200-546)
T3 sequence: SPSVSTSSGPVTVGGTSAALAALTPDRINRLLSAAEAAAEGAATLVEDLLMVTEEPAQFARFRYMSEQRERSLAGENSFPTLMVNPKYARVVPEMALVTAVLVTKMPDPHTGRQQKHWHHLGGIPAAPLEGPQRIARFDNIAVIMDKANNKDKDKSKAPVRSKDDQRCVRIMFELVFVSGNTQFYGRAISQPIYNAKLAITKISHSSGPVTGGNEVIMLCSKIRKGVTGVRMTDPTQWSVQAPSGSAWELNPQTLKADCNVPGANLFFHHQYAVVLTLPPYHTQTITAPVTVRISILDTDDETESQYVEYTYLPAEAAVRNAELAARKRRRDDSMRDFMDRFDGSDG

GST-Dm-Relish = target: T4, GST-Dm-Relish (Drosophila melanogaster, UniProt Q94527 99-473)
T4 sequence: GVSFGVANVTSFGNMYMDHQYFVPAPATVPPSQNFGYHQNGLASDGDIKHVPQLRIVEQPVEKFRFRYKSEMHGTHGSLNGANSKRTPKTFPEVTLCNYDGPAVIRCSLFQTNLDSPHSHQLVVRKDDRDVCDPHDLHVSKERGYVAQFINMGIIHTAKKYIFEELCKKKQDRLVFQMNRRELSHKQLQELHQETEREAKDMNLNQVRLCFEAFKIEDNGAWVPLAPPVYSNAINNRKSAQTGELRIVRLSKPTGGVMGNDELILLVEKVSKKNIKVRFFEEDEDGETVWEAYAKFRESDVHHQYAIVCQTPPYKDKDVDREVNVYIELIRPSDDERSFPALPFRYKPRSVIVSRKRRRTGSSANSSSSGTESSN

GST-Aq-NF-kB = target: T5, GST-Aq-NF-kB (Amphimedon queenslandica, UniProt A9Y5G7 2-389)
T5 sequence: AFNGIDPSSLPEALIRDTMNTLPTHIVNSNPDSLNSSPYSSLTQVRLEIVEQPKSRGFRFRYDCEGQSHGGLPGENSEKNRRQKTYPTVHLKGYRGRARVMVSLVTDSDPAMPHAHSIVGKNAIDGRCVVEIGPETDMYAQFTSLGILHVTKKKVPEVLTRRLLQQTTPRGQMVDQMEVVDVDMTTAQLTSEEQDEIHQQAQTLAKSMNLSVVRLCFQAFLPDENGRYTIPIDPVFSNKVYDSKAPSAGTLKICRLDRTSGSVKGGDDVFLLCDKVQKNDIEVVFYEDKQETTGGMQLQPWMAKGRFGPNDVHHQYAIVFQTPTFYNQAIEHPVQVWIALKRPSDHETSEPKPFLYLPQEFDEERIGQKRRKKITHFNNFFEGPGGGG

Row | Sequence | binding signal (GST-Ap-NF-kB RHD) [z-score] | binding signal [1] [z-score] | binding signal (GST-Co-NF-kB) [z-score] | binding signal (GST-Dm-Relish) [z-score] | binding signal (GST-Aq-NF-kB) [z-score]
1 | CCGATTAACATCATCCGGGAAAATGATGTTAATCGGGTCTTGATTCGCTTGACGCTGCTG | 2.01 | 3.79 | 4.53 | 1.58 | 2.54
2 | CCGATTAACATCAGGAGTTACCCTGATGTTAATCGGGTCTTGATTCGCTTGACGCTGCTG | 2.75 | 3.81 | 2.23 | 5.11 | 6.71
3 | CCGATTAACATCAAATATACCCATGATGTTAATCGGGTCTTGATTCGCTTGACGCTGCTG | 2.13 | 2.41 | 1.8 | 2.31 | 2.52
4 | CCGATTAACATCACGGGATTTACTGATGTTAATCGGGTCTTGATTCGCTTGACGCTGCTG | 2.52 | 2.6 | 1.01 | 7.12 | 3.52
5 | CCGATTAACATCAAAAAAACCCATGATGTTAATCGGGTCTTGATTCGCTTGACGCTGCTG | 3.72 | 4.44 | 1.87 | 6.31 | 5.47
6 | CCGATTAACATCAGGGGGATCACTGATGTTAATCGGGTCTTGATTCGCTTGACGCTGCTG | 5.55 | 4.61 | 5.17 | 9.4 | 5.38
7 | CCGATTAACATCAAGCAACCCCCTGATGTTAATCGGGTCTTGATTCGCTTGACGCTGCTG | 5.23 | 3.34 | 2.21 | 5.19 | 4.14
8 | CCGATTAACATCAAACTCTCCCCTGATGTTAATCGGGTCTTGATTCGCTTGACGCTGCTG | 5.13 | 4.94 | 6.22 | 1.21 | 4.74
9 | CCGATTAACATCAGGGGTTACACTGATGTTAATCGGGTCTTGATTCGCTTGACGCTGCTG | 2.67 | 1.04 | 2.66 | 2 | 2.36
